Assay outcomes from PubChem.
This is a sample that favours compounds with a hit; in the whole collection about 2.2% have one here.
Ba/F3 V617F tox – reduce viability of Ba/F3 cells dependent on JAK2V617F | actives 1.1% (n = 220,000) | inhibition, % at 5.6 µM | Ba/F3 EpoR-JAK2V617F viability, ATP luminescence;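 active means inhibition above the campaign mean plus 3 SD over all tested compounds, cut at about 24% in these data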;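 further: cytokine-independent growth of Ba/F3 cells driven by EpoR plus mutant JAK2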
aSyn UTR inh – 5' untranslated region of α-synuclein, MLPCN primary screen; inhibition, % (tested at 7.5 µM); alpha-synuclein 5'UTR reporter, inhibitor activity; actives 0.82% (n = 300,000); AID 1813; in the data active means inhibition above about 60%; inconclusive means no clear call, values can overlap the other calls;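 further: H4 neuroglioblastoma cells stably carrying SNCA 5'UTR luciferase fusion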
IEC-6 cytotox – counter-screen for KLF5 inhibitors: cytotoxicity in IEC-6 cells | IEC-6 cytotoxicity, luminescence viability | inhibition, % at 5 µM | actives 0.78% (n = 290,000); in the data active means inhibition above about 22%
BaF3 tox – parental Ba/F3 viability inhibition as JAK2V617F counter-screen; CellTiter-Glo ATP luminescence; inhibition, % at 5.6 µM; actives 1.1% (n = 220,000);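 active means inhibition above a per-campaign cutoff, the mean inhibition of all tested compounds plus 3 SD, cut at about 27% in these data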
KLF5 inhibitor – kruppel-like factor 5 inhibition | inhibition, % at 5 µM | DLD-1 KLF5 promoter-luciferase reporter, luminescence | actives 0.23% (n = 290,000);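 active means inhibition above a per-plate limit of that plate's mean compound inhibition plus 3 SD, cut at about 60% in these data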;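 further: higher means less KLF5 promoter-driven luciferase light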
APP transl inh – APP translation inhibition; actives 0.82% (n = 190,000); inhibition, % at 2 µM; SH-SY5Y APP 5'UTR-luciferase reporter, luminescence;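 active means inhibition above a set limit, derived from the sample mean plus 3 SD, cut at about 45% in these data; inconclusive means one replicate passes the limit while the other fails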
Hits are given with their value; i = inactive; ? = inconclusive; nt = no result given.

SMILES	Ba/F3 V617F tox	aSyn UTR inh	IEC-6 cytotox	BaF3 tox	KLF5 inhibitor	APP transl inh
COc1ccc(CN(CC(=O)NCCc2ccccc2)C(=O)CCC(=O)Nc2ccccn2)cc1	nt	i	i	nt	i	nt
CCSc1nsc(NC(=O)Nc2ccccc2F)n1	nt	i	i	nt	i	nt
CC(C)CN(CC(C)C)C(=S)Nc1ccc(Cl)cc1	33	i	i	43	i	i
Cc1ccc(CN2CCN(Cc3cccn3-c3nccs3)CC2CCO)cc1 (stereo unspecified)	i	i	i	i	i	i
CC(=O)N(c1ccc(Cl)cc1)c1cn(C(C)=O)c2ccccc12	i	i	i	i	i	i
CC(OC(=O)c1ccc(S(=O)(=O)NCc2ccco2)cc1)C(=O)Nc1ncc(Cl)cc1Cl (stereo unspecified)	i	i	i	i	i	i
CCC1S/C(=C(\C#N)C(=O)NCc2ccco2)N(c2ccc(Br)cc2)C1=O (stereo unspecified)	i	i	i	i	i	nt
O=[N+]([O-])c1cccc(-c2nnc(-c3ccccc3)o2)c1	i	67.9	i	i	i	i
Cc1nnn(-c2nonc2N)c1C(=O)N/N=C/c1ccccc1O	i	68	i	i	i	64
COc1ccc(NC(=O)NC(=O)c2ccccc2)cc1	nt	i	i	nt	i	nt
CC(C)Nc1nc(Oc2ccc(=O)n(-c3ccccc3)n2)nc(N(C)C)n1	i	i	i	i	i	nt
CC(C)NC(=O)C(c1ccc(F)cc1)N(Cc1ccco1)C(=O)CCC(=O)Nc1ccccn1 (stereo unspecified)	nt	i	i	nt	i	nt
Cc1cccn2c(=O)c3cc(C(=O)NC4CCCC4)sc3nc12	nt	i	i	nt	i	nt
O=C(CCN1C(=O)/C(=C/c2ccccc2Cl)SC1=S)NNC(=O)c1cccnc1	i	i	i	i	i	nt
Cc1cc(C(=O)CSc2nc3ccccc3[nH]2)c(C)n1CC1CCCO1 (stereo unspecified)	i	i	i	40	i	i
COCC(C)n1c(SCc2nc3ccccc3c(=O)[nH]2)nc2ccccc2c1=O (stereo unspecified)	i	i	34	i	i	i
O=S(=O)(Nc1ccc(N2CCCCC2)cc1)c1ccc(F)cc1	i	i	i	i	i	nt
O=C(Nc1ccc(Cl)cc1C(F)(F)F)c1ccc(Cl)cc1	i	i	i	i	i	i
c1ccc(-c2ncc3c(ccc4ccccc43)n2)cc1	i	68	i	i	i	i
O=C(C[n+]1cc(-c2ccc(F)cc2)n2c1CCC2)c1cccs1	i	i	i	29.4	i	nt
Cc1cc(C2=NNC(=NC3CC3)SC2)c(C)n1-c1ccccc1	i	95.2	i	i	i	75.9
CCN(CC)CCN(C(=O)c1cc2c(ccc3ccccc32)oc1=O)c1nc2cc3c(cc2s1)OCCO3	nt	78	i	nt	i	nt
O=C(Nc1ccc(Cl)c(S(=O)(=O)N2CCOCC2)c1)c1cn2ccccc2n1	i	i	i	i	i	i
CCNC(=S)N=Nc1c(O)[nH]c2ccc(C(C)C)cc12	i	63.2	i	i	i	i
CC(C)NC(=O)C(C)N1CCN(S(=O)(=O)c2ccc3ccccc3c2)CC1 (stereo unspecified)	nt	i	i	nt	i	nt
SMILES	Ba/F3 V617F tox	aSyn UTR inh	IEC-6 cytotox	BaF3 tox	KLF5 inhibitor	APP transl inh
COc1ccc(-c2cc3c(=O)n(CC(=O)NCCCN4CCC(Cc5ccccc5)CC4)ncn3n2)cc1	nt	96	i	nt	i	nt
CCOc1cccc(-c2c(C(=O)N/N=C(\C)c3ccncc3)nnn2-c2nonc2N)c1	nt	i	i	nt	i	nt
COc1cc(OC)cc(-c2nc3nc(C)c(CCC(=O)NCC(OC)OC)c(C)n3n2)c1	i	i	i	i	i	i
Cc1cc(C(=O)CSc2nc(N)cc(=O)[nH]2)c(C)n1-c1ccc(OC(F)F)cc1	40	i	i	52	i	i
CCCCn1c(CN2CCN(c3ccccc3)CC2)nc2c1c(=O)n(C)c(=O)n2C	i	i	i	29	i	i
Cc1ccc(C)c(C(=O)Cn2c(NCCO)nc3ccccc32)c1	nt	i	i	nt	i	nt
COc1ccc(C=C2c3ccccc3C(=O)c3ccccc32)c(OC)c1	84	98	87	83	i	nt
CCCCn1c2c(c(=N)c3c1CCC3)CCC2	73	nt	i	63	i	i
COc1cc(OC)cc(C(=O)Nc2nnc(SCC(=O)NCc3ccco3)s2)c1	nt	i	i	nt	i	nt
CS(=O)(=O)N1CCN(c2ccccc2NC(=O)CSc2ccc(Cl)cc2)CC1	i	i	i	i	i	i
COC(=O)Cc1c(C)c2ccc(OCC(=O)N3CCC(C)CC3)c(C)c2oc1=O	nt	i	i	nt	i	nt
COc1cc(C2CC(c3cccs3)=NN2C(=O)CCl)ccc1OC(F)F (stereo unspecified)	nt	107.1	i	nt	i	nt
Cn1c(-c2ccccc2)cnc1SCC(=O)N1CCCc2ccccc21	i	i	i	i	i	i
O=C(C[n+]1cc(-c2ccccc2)n2c1CCCCC2)c1ccc(Cl)cc1	52.8	i	i	56.1	i	i
Cc1cc(=O)[nH]c(N/N=C/c2ccccn2)n1	i	73.8	i	i	i	64.9
Clc1ccc(-c2c[n+]3c(n2-c2ccccc2)SCC3)cc1	67	i	i	88	i	i
CCN(CC)S(=O)(=O)c1cccc(-c2n[nH]c(=S)n2/N=C/c2ccc(Br)cc2)c1	i	i	i	94	i	i
N=c1ccn(Cc2ccccc2Cl)cc1	81	i	i	65	i	i
COc1ccc(-c2nn(-c3ccccc3)cc2C(=O)NC(=S)NNC(=O)c2ccncc2)cc1	i	72.5	24.7	i	i	49.9
CSc1nc(N2CCOCC2)nc2ccc(C)cc12	nt	i	nt	nt	nt	nt
CCCN(Cc1cc2cc(OC)ccc2[nH]c1=O)C(=O)c1ccncc1	i	i	i	i	i	i
COc1cc(NC(=O)c2nccnc2N)cc(C(=O)Nc2cccc(C(F)(F)F)c2)c1	nt	i	nt	nt	nt	nt
CCN(CC)c1c([N+](=O)[O-])c(=O)n(C)c2ccccc12	i	i	i	i	i	i
Cc1cc(C)nc(N/N=C/C2=C(O)CC(c3ccc(F)cc3)CC2=O)n1 (stereo unspecified)	i	i	i	i	i	nt
CCC(C)(NC=O)C(=O)Nc1c(C)cccc1C (stereo unspecified)	i	i	i	i	i	nt
SMILES	Ba/F3 V617F tox	aSyn UTR inh	IEC-6 cytotox	BaF3 tox	KLF5 inhibitor	APP transl inh
COc1ccc(/C=C(/C(=O)c2cccs2)N2C=CC=CC2=C(C#N)C#N)cc1	i	i	i	i	i	82
Cc1nnsc1C(=O)N/N=C/c1ccc2ccccc2c1O	i	120.0	i	i	i	76.3
O=C(NC1CCN(Cc2ccccc2)CC1)c1cn(-c2ccccc2)nc1-c1cccnc1	nt	i	nt	nt	nt	nt
C[n+]1c2n(c3ccccc31)N=C(c1ccc(Cl)cc1)CS2	78.1	i	i	67.3	i	i
COCCn1c(=O)c2c(nc3n2CC(C)CN3CCc2ccccc2)n(C)c1=O (stereo unspecified)	nt	67	i	nt	i	nt
O=C(Cn1ncnn1)OCc1ccccc1Cl	i	i	i	i	i	68
CNc1nc(N/N=C/c2cc3c(cc2[N+](=O)[O-])OCO3)nc(Nc2ccccc2)n1	i	74	i	i	i	i
